# Only some compounds are listed: those with a hit (about 2.1% of all), similar ones and a draw of the others.
# Mito fusion act: qHTS Assay for Small Molecule Inhibitors of Mitochondrial Division or Activators of Mitochondrial Fusion; S. cerevisiae fusion-defective mutant growth rescue, CellTiterGlo 48 h; 320,000 compounds, 0.23% hits; Potency, µM (titrated, usually from 46.1 µM), for the others: top-dose growth rescue (activation), actives largely listed as activators; further: % of control where 0% means no effect; nearly all actives have a fitted effect of over 45% in size
#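 Read-out: ATP-based luminescence (CellTiterGlo, 10 min ambient) reporting growth of fusion-defective ts yeast after 48 hours at 37C on glycerol/ethanol YPEG medium in the presence of compound.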
# Abeta yeast res: qHTS for compounds that reverse cellular toxicity of Amyloid beta (A-beta) peptide in yeast: Primary Screen; 410,000 compounds, 0.063% hits; yeast expressing A-beta42, growth rescue, OD600, 48 h; response scale: 0% DMSO, 100% iron-clioquinol control; Potency, µM (top dose mostly 46.1 µM), most hits filed as activators; further: nearly all actives have a fitted effect of over 55% in size
#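 Growth rescue measured by 600 nm absorbance after 48 h yeast culture at 30 C with compound. Values normalized between DMSO and an equimolar ferric chloride plus clioquinol control.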
# GRP78 ERSR act: qHTS for Inducers of the Endoplasmic Reticulum Stress Response (ERSR) in Human Glioma: qHTS | U87-MG GRP78 promoter luciferase reporter, 16 h | Potency, µM, for the others: at the highest dose activation, most hits filed as activators | 420,000 compounds, 0.02% hits; further: series mostly up to about 76 µM; % of control where 0% means no effect; nearly all actives have a fitted effect of over 35% in size
#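 ERSR induction read as luciferase luminescence (Bright-Glo, 10 min at room temperature) in stably transfected human U87-MG glioma cells exposed to compounds for 16 h, using GRP78 as sensor.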
# TDP-43 yeast inh: qHTS of TDP-43 Inhibitors; 410,000 compounds, 1.8% hits; AID 652104, 2013; Potency, µM (series often up to 46.1 µM), inactives show at the highest dose growth rescue (activation), actives largely listed as activators; TDP-43 expressing yeast growth rescue, BacTiter-Glo, 24 h; further: % of control where 0% means no effect; nearly all actives have a fitted effect of over 50% in size
#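 Yeast expressing TDP-43 (pregrown in raffinose, seeded at OD600=0.02 in galactose medium) exposed to compounds 24 hr at 30 deg C. Growth read by BacTiter-Glo luminescence; rescue of toxicity appears as increased signal.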
# A-T KAP1 phos: qHTS Assay for Identifying a Potential Treatment of Ataxia-Telangiectasia; F2112 A-T fibroblasts, KAP-1 phosphorylation AlphaLISA; neocarzinostatin DNA damage 30 min before lysis; Potency, µM (titrated, usually from 57.5 µM), inactives show top-dose activation, actives largely listed as activators; 320,000 compounds, 0.19% hits; further: % of control where 0% means no effect; nearly all actives have a fitted effect of over 45% in size
#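 hTERT-immortalized A-T patient fibroblasts (F2112), 500 cells/well in OPTI-MEM, 1% FBS, got compounds for 60 min, then NCS for 30 min at 37C. Lysates were then assayed for phospho-KAP-1 by AlphaLISA (anti-pKAP1 donor, anti-KAP1 acceptor beads), 6 hr at 25C.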
# aSyn yeast inh: qHTS of alpha-syn Inhibitors | Yeast expressing alpha-synuclein, growth rescue, BacTiter-Glo, 24 h | Potency, µM (doses to about 46.1 µM), for the others: at the highest dose growth rescue (activation), hits mostly activators | 370,000 compounds, 0.14% hits | AID 652106, 2013; further: % of control where 0% means no effect; nearly all actives have a fitted effect of over 65% in size
#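 Screening used galactose-induced yeast with toxic alpha-synuclein levels, exposed to compound for 24 hr at 30 deg C. Cell growth, read with BacTiter-Glo luminescence, gave the measured signal.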
# The depositor's hits bear a star; i = inactive; ? = inconclusive; nt = not tested or not shown. The call rests on the fitted dose curve; in most records, active means well fitted curve in the direction sought with a large enough effect; inconclusive means small, poorly fitted or top-dose-only effect, or another doubt; inactive means no such curve, though single readings can be large; an effect the other way counts as inactive or inconclusive. Potency means the concentration at half of the fitted maximal effect.
SMILES,Mito fusion act,Abeta yeast res,GRP78 ERSR act,TDP-43 yeast inh,A-T KAP1 phos,aSyn yeast inh
CN(C)CCNC(=O)CN1C(=O)COc2ccc(S(=O)(=O)N3CCCC3)cc21,nt,i,-4%,20%,nt,nt
CCN(CC)C(=S)SCC(=O)c1ccc(Br)cc1,11µM*,i,-1%,?,28%,17%
COC(=O)C1CCCCN1Cc1ccc2c(c1)CN(C(=O)c1cc(C)nc3cc(F)ccc13)CCO2 (configuration not stated),nt,nt,-4%,nt,nt,nt
CCn1cc(Br)c(C(=O)Nc2ccc(F)c(Cl)c2)n1,6%,i,4%,11µM*,8%,0%
O=C(Nc1ccc(CN2CCOCC2)cc1)c1ccc(-c2cc(Cl)ccc2Cl)o1,10µM*,i,-8%,?,0%,-1%
COc1cc(=O)n2c(c1C(=O)N(C)Cc1nonc1C)CCN(Cc1cccc(Cl)c1)CC2,nt,nt,-4%,nt,nt,nt
COc1ccc(-c2nc(C)c(CCNS(=O)(=O)c3cc(Cl)ccc3Cl)s2)cc1,nt,i,-2%,25µM*,nt,?
CCCCC12CN3CC(C)(CN(C1)C3c1c[nH]c3ccccc13)C2=O (configuration not stated),nt,i,1%,19%,nt,nt
O=[N+]([O-])c1ccc(-c2nnc(-c3ccccc3)c(NCCCO)n2)cc1,-2%,i,-2%,8%,3%,-4%
O=C(COc1ccc2ccccc2c1)NCCn1ccc2ccccc21,?,?,4%,22µM*,13%,?
CO/N=C/c1ccc(Sc2ccccc2)c([N+](=O)[O-])c1,29%,i,7%,2%,4%,-8%
CC(=O)Nc1ccc(Nc2ncnc3sc4c(c23)CCCC4)cc1,nt,i,5%,?,nt,6%
Cc1nc(S(=O)(=O)N2CCOCC2)c(C#N)c(C)c1Cl,4%,i,-3%,13µM*,-1%,4%
Fc1cccc(C[n+]2csc3ccccc32)c1,3%,i,2%,3.5µM*,-10%,-18%
C#CCOCCOCCOCCNc1nc(N2CCN(C(=O)[C@H](CCC(=O)O)n3cc(C(N)CO)nn3)CC2)nc(N2CCN(C(=O)[C@H](CCC(=O)O)n3cc(C(N)CC(C)C)nn3)CC2)n1 (some centres not stated),-34%,nt,nt,nt,18µM*,nt
CC(=O)N1CCC[C@H]1C(=O)NCC1Cc2cc(F)cc(-c3ccc(F)c(C)c3)c2O1 (some centres not stated),nt,nt,-4%,nt,nt,nt
O=C(CN1CCN(Cc2ccccc2Cl)CC1)N/N=C/c1ccco1,3%,i,-3%,-14%,-7%,2%
Cc1cc(Cl)ccc1C(=O)C1CCCN(C(=O)c2ccsc2)C1 (configuration not stated),nt,i,-2%,13µM*,nt,10%
COc1ccc(C(=O)Cn2c(C)nc([N+](=O)[O-])c2Br)cc1,-21%,i,-12%,?,12%,-7%
CC(=O)Nc1ccc(Nc2ncnc3c2c(-c2ccccc2)cn3-c2ccc(C)c(Cl)c2)cc1,nt,i,-6%,16µM*,nt,nt
O=C(CSCc1ccccc1Cl)N/N=C/c1ccco1,-16%,i,4%,13µM*,-8%,-9%
COc1ccc(CNc2nc(S(=O)(=O)c3ccccc3)c(Cl)s2)cc1OC,-19%,i,-2%,1%,-11%,1%
Cc1cc(C)n2nc(C(=O)OCC(=O)NCc3ccc(F)cc3)nc2n1,nt,i,-3%,13%,5%,1%
CC1CCCN(c2nc3c(c(=O)n(C)c(=O)n3C)n2Cc2ccccc2)C1 (configuration not stated),5%,i,0%,18µM*,14%,19%
OC(c1ccccc1)c1nc(-c2ccc3c(c2)OCO3)cs1 (configuration not stated),nt,i,1%,20µM*,nt,11µM*
SMILES,Mito fusion act,Abeta yeast res,GRP78 ERSR act,TDP-43 yeast inh,A-T KAP1 phos,aSyn yeast inh
CC1(C)N=C(SCC(=O)Nc2ccc(Cl)cc2Cl)C(c2ccccc2)=N1,4%,i,-3%,23%,4%,-13%
O=C(Nc1c(O)c2ccccc2oc1=O)c1ccccc1Cl,nt,i,-3%,2.5µM*,nt,nt
O=C1S/C(=C/c2ccccc2F)C(=O)N1CCN=C1NS(=O)(=O)c2ccccc21,-6%,i,-5%,11%,0%,0%
C=C1C[C@@H]2[C@H]3CCC4=CC(=O)C=C[C@]4(C)[C@@]3(F)[C@@H](O)C[C@]2(C)[C@]1(O)C(=O)COC(C)=O,nt,nt,-2%,nt,nt,nt
COc1ccc(NC(=O)C2(C)CCN2Cc2ccccc2OC(F)F)cc1OC (configuration not stated),nt,i,-2%,14%,nt,-1%
COCCOC(=O)C1=C(C)NC(C)=C(C(=O)OC(C)C)[C@@H]1c1cccc([N+](=O)[O-])c1,nt,nt,-5%,nt,nt,nt
COC(=O)c1ccc(N2C(=O)CC(N(C)Cc3ccccc3)C2=O)cc1 (configuration not stated),-6%,i,-2%,7.1µM*,-3%,-32%
Cc1cnc(-n2ncc(C(=O)NCCN3CCOCC3)c2C(C)C)nc1-c1ccc(F)cc1,nt,nt,4%,nt,nt,nt
C=C(C)Cn1c(N2CCC(Cc3ccccc3)CC2)nc2c1c(=O)[nH]c(=O)n2C,16µM*,i,-2%,3%,5%,-2%
CCOC(=O)c1cc(-c2ccc(C)cc2)n(CCC(=O)NC(C)CC)c1C (configuration not stated),0%,i,-6%,14µM*,2%,1%
COc1ccc2c(c1)-c1nc(-n3ncc(C(=O)NC(C)(C)CO)c3C3CC3)ncc1CC2,nt,nt,12%,nt,nt,nt
COc1ccc(/C(N)=N/OC(=O)CCC2CCCC2)cc1OC,-7%,i,5%,?,13%,1%
CCCCCc1ccc(-c2ccc(=O)[nH]n2)cc1,?,i,9%,18µM*,7%,2%
COc1ccc(CCNC(=O)CCN2C(=O)COc3ccc(C)cc32)cc1OC,-1%,i,-2%,8.9µM*,-1%,1%
Cc1ccc(O)c(C(=O)/C=C/c2ccc3c(c2)OCCCO3)c1,18%,i,?,14µM*,16µM*,-18%

# High-throughput results (PubChem BioAssay)
